Most compounds without a hit are left out; they make up all but 4.5% or so of the library.
tim23-1 inh = growth inhibitors of tim23-1 mutant yeast, primary screen, luminescence, uHTS; S. cerevisiae tim23-1 growth, BacTiter-Glo luminescence, 24 h; AID 463212, 2010; 330,000 tested, 1.3% active; inhibition, % at 20 µM;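 active means growth inhibition of the mutant yeast at or above 50%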;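 further: temperature-sensitive mutant grown at 25 °C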
tim10-1 inh = growth inhibitors of tim10-1 mutant yeast, primary screen, luminescence, uHTS | S. cerevisiae tim10-1 ts strain growth, BacTiter-Glo, 24 h | inhibition, % at 20 µM | 330,000 tested, 2.2% active | AID 463190, 2010;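 active means inhibition of at least 40%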;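 further: mutant grown at 25 °C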
TIM10 inh = growth inhibitors of isogenic TIM10 control yeast, primary screen, counter-screen for tim10-1 yeast inhibitor project, luminescence, uHTS | S. cerevisiae TIM10 strain growth, BacTiter-Glo luminescence, 24 h | inhibition, % at 10 µM | 330,000 tested, 1.4% active | AID 463195, 2010;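 active means inhibition of 40% or more at the single tested concentration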;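 further: wild-type TIM10 isogenic control strain grown at permissive 25 °C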
SKKanGAS inh = S. pyogenes SKKanGAS growth inhibitors in kanamycin, primary screen, streptokinase expression inhibitor project, SKKanGAS strain, BacTiter-Glo luminescence | 6 h | inhibition, % at 7.5 µM | 300,000 tested, 1.3% active | AID 1662, 2009;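 active means mean replicate score, as percent of positive control median, at least 50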;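 further: strain carries kanamycin resistance gene driven by streptokinase promoter and grows in 40 µg/ml kanamycin; loss of luminescence reflects streptokinase promoter inhibition or plain growth inhibition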
PfHsp90 set2 = growth inhibition of PfHsp90-expressing yeast, primary screen, antimalarial PfHsp90 inhibitor project, S. cerevisiae, BacTiter-Glo luminescence, single point, set 2 | 310,000 tested, 0.32% active | AID 504621, 2011 | BacTiter-Glo ATP, 48 h; yeast lacking PDR1 and PDR3 efflux regulators | inhibition, % at 9.4 µM;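 active means every replicate shows inhibition above about 80%, whatever the replicate mean, limit read from the data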
NLRP3 yeast inh = NALP3 inflammasome inhibitors in reconstituted yeast, primary screen, luminescence, uHTS; inhibition, % at 10 µM; 330,000 tested, 0.39% active; Yeast reconstituted NLRP3/ASC/caspase-1, beta-gal luminescence, 24 h;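 active means inhibition of 50% or more; inactive means inhibition below 50%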
NALP3 yeast conf = NALP3 inhibitors retested in yeast, confirmation, luminescence, single concentration; 1,300 tested, 81% active; AID 435006, 2010; inhibition, % at 10 µM; yeast expressing human NALP3; shares compounds with NLRP3 yeast inh; in the data active means inhibition above about 48%
Casp1 ASC ctr = CASP1-PYCARD signaling inhibition in yeast, confirmatory test, counterassay for NLRP3 inhibitor program, one-dose; shares compounds with NLRP3 yeast inh; yeast expressing Caspase-1-ASC, luminescence counter screen; inhibition, % at 10 µM; 1,000 tested, 66% active
NALP3 yeast rt = NALP3 inhibitors in yeast, repeat test, confirmation, luminescence, single concentration, retest; 1,000 tested, 53% active; shares compounds with NLRP3 yeast inh; AID 488794, 2010; inhibition, % at 10 µM; yeast expressing human NALP3, luminescence read-out
Large screens that a line does not name were inactive (follow-up assays come after a bar, where shown). Unless noted, no stated cut-off is given here; in the data, active means inhibition above about 50%; inactive means the rest.

COC(=O)CN(c1ccc(C)cc1)S(=O)(=O)c1ccc(F)cc1	NLRP3 yeast inh 58.0 | NALP3 yeast conf 55.3
COc1cccc2cc(C(=O)c3ccccc3)oc12	NLRP3 yeast inh 50.1 | NALP3 yeast conf inactive
COC(=O)c1sccc1NC(=O)COc1cccc(C)c1	NLRP3 yeast inh 54.3 | NALP3 yeast conf 57.7 | Casp1 ASC ctr inactive | NALP3 yeast rt inactive
Cc1cc(NCCCn2ccnc2)n2nc(-c3ccc(Cl)cc3)cc2n1	none
CNS(=O)(=O)c1cccc(C(=O)Nc2cccc(Cl)c2)c1	none
CCOc1ccccc1/C=N/Nc1nc2c(N)ncnc2n1[C@H]1O[C@@H](CO)[C@H](O)[C@@H]1O	none
CCOc1ccc2nc(SC3CC(=O)N(c4ccc(OC)cc4)C3=O)sc2c1 (stereo not given)	none (no result: PfHsp90 set2)
Brc1ccc2[nH]ncc2c1	NLRP3 yeast inh 53.4 | NALP3 yeast conf inactive | Casp1 ASC ctr 60.5 | NALP3 yeast rt inactive
Cc1nn(-c2ccccc2)c(C)c1C(=O)OCc1ccc(C#N)cc1	none
N#Cc1ccsc1NC(=O)c1ccc(Cl)c([N+](=O)[O-])c1	NLRP3 yeast inh 77.9 | NALP3 yeast conf 81.3
NCCc1nnc(SCc2ccccc2)o1	NLRP3 yeast inh 61.4 | NALP3 yeast conf 74.8 | Casp1 ASC ctr 60.6 | NALP3 yeast rt 61.0
CC(NC(=O)CSc1nc(C2CC2)n(-c2ccccc2)n1)c1ccco1 (stereo not given)	none (no result: SKKanGAS inh)
O=C(Nc1nnc(-c2ccco2)s1)C1CCCCC1	NLRP3 yeast inh 58.4 | NALP3 yeast conf inactive | Casp1 ASC ctr inactive | NALP3 yeast rt inactive
Cc1nn(-c2ccccc2)c2nc(C(F)F)cc(C(F)F)c12	none (no result: SKKanGAS inh)
CCOC(=O)c1sc(-c2cccc(C(F)(F)F)c2)nc1O	none
Cc1ccc(OCCn2cnc(Cl)c2Cl)cc1	NLRP3 yeast inh 50.1 (no result: SKKanGAS inh, PfHsp90 set2) | NALP3 yeast conf 58.9
Brc1ccc(-c2csc(NC3=NCCCCC3)n2)cc1	NLRP3 yeast inh 57.9 | NALP3 yeast conf 55.4 | Casp1 ASC ctr inactive | NALP3 yeast rt inactive
COC(=O)c1ccc(Cn2nnc3c(=O)[nH]c(C4CCCN(S(=O)(=O)c5cccc(Cl)c5)C4)nc32)cc1 (stereo not given)	none
CSc1nnc(NC(=O)C2CCCCC2)s1	NLRP3 yeast inh 55.0 (no result: SKKanGAS inh) | NALP3 yeast conf 74.6 | Casp1 ASC ctr 58.5 | NALP3 yeast rt inactive
COc1ccc(CCn2c(C3CCCCC3)nc3c(c(=O)c4ccccc4n3C)c2=O)cc1OC	NLRP3 yeast inh 64.1 | NALP3 yeast conf 84.5 | Casp1 ASC ctr inactive | NALP3 yeast rt inactive
COc1ccccc1CNc1ncccc1[N+](=O)[O-]	NLRP3 yeast inh 50.0 | NALP3 yeast conf 47.8 | Casp1 ASC ctr inactive | NALP3 yeast rt inactive
CN(CC(=O)Nc1ccc(F)c(F)c1F)C(=O)C1COc2ccccc2O1 (stereo not given)	none (no result: SKKanGAS inh)
c1ccc(Sc2cccc3ccccc23)c(CNC2=NCCN2)c1	NLRP3 yeast inh 73.7 | NALP3 yeast conf 62.9 | Casp1 ASC ctr inactive | NALP3 yeast rt 69.7
Cc1ccc(C(=O)N2CC(=O)NC(=O)C2)cc1	NLRP3 yeast inh 50.6 | NALP3 yeast conf 49.0 | Casp1 ASC ctr inactive | NALP3 yeast rt inactive
CCSc1nnc(NC(=O)C2CCCCC2)s1	NLRP3 yeast inh 61.2 | NALP3 yeast conf 79.1 | Casp1 ASC ctr 67.0 | NALP3 yeast rt 61.1
COc1ccc(CCn2c(C3CCCCC3)nc3c(c(=O)c4ccccc4n3C)c2=O)cc1	SKKanGAS inh 68.0, NLRP3 yeast inh 67.2 (no result: PfHsp90 set2) | NALP3 yeast conf 64.7 | Casp1 ASC ctr 55.2 | NALP3 yeast rt 61.3
CCCCCCCCNC(C)C(O)c1ccc(SC(C)C)cc1 (stereo not given)	NLRP3 yeast inh 67.4 | NALP3 yeast conf 64.0 | Casp1 ASC ctr 52.3 | NALP3 yeast rt 63.8
COc1cc(C2C(=O)c3ccccc3C2=O)ccc1O	NLRP3 yeast inh 65.8 | NALP3 yeast conf 68.4 | Casp1 ASC ctr 65.9 | NALP3 yeast rt inactive
COc1cccc(-c2nnc3sc(-c4ccco4)nn23)c1	none (no result: PfHsp90 set2)
CCCCN1C(=O)/C(=C/C=C2\SCCN2C)SC1=S	NLRP3 yeast inh 58.2 | NALP3 yeast conf inactive | Casp1 ASC ctr 64.5 | NALP3 yeast rt 65.5
Cc1ccc(C)c(CSc2nnc(CCN)o2)c1	NLRP3 yeast inh 72.3 (no result: PfHsp90 set2) | NALP3 yeast conf 79.6 | Casp1 ASC ctr 64.7 | NALP3 yeast rt 71.7
CC(=O)c1ccc(N2CCN(C(=O)c3ccc(C(=O)c4ccccc4)cc3)CC2)cc1	none (no result: SKKanGAS inh)
CC(C)n1nc(C(=O)Nc2nc3ccc(S(C)(=O)=O)cc3s2)c2ccccc2c1=O	none
CCOc1ccccc1NC(=O)COc1cccnc1[N+](=O)[O-]	NLRP3 yeast inh 58.8 (no result: SKKanGAS inh) | NALP3 yeast conf 74.3
CCOC(=O)c1ccc(NC(=S)N2CCC(O)CC2)cc1	none
CCCCOC(=O)c1ccc(NC(C)=O)cc1	none
Cc1[nH]c2c(C)cccc2c1CCNC(=O)C1CCCCC1C(=O)OCC(F)(F)F (stereo not given)	NLRP3 yeast inh 72.2 | NALP3 yeast conf inactive
COc1ccccc1NC(=O)COc1cccnc1[N+](=O)[O-]	NLRP3 yeast inh 51.2 (no result: SKKanGAS inh, PfHsp90 set2) | NALP3 yeast conf 67.2 | Casp1 ASC ctr 75.2 | NALP3 yeast rt 62.0
CCOc1cc(C=O)ccc1OCCSc1ccc(Cl)cc1	NLRP3 yeast inh 53.5 | NALP3 yeast conf 47.6 | Casp1 ASC ctr 57.5 | NALP3 yeast rt inactive
NCCC(=O)N1c2ccccc2Sc2ccc(Cl)cc21	NLRP3 yeast inh 72.7 | NALP3 yeast conf 84.9 | Casp1 ASC ctr 77.9 | NALP3 yeast rt 87.0
O=c1cc(-c2ccccc2Cl)oc2ccc([N+](=O)[O-])c(O)c12	SKKanGAS inh 87.4, NLRP3 yeast inh 57.1 | NALP3 yeast conf 72.2 | Casp1 ASC ctr inactive | NALP3 yeast rt 56.6
CS(=O)(=O)NNC(=O)Cn1nnc(-c2ccc(OCc3ccccc3Cl)cc2)n1	none
Cc1ccc(S(=O)(=O)N(C)C)cc1NC(=O)COC(=O)COc1ccc2c(c1)CCC2	none (no result: PfHsp90 set2)
CNCCNC[C@H](Cc1cccc2ccccc12)NCCc1ccccc1	none (no result: SKKanGAS inh)
Cc1ccc(CS(=O)Cc2ccc(C(=O)NCc3ccccc3Br)o2)cc1 (stereo not given)	none
O=C(NCC1CCCO1)c1cc2nc(-c3ccco3)cc(C(F)(F)Cl)n2n1 (stereo not given)	none
S=C(NCCc1ccccc1)Nc1ccc(Cl)cc1	none

Screening data (PubChem)
